ELG1 repair inh = qHTS screen for small molecules that inhibit ELG1-dependent DNA repair in human embryonic kidney (HEK293T) cells expressing luciferase-tagged ELG1; HEK293T ELG1-luciferase reporter, luminescence, 16 h; DNA damage induced by 5-fluorouridine; Potency, µM (highest dose often 46.1 µM), for the others: at the highest dose activity change, negative = inhibition, actives largely listed as inhibitors; 330,000 compounds, 2.3% hits; further: on the % scale 0 is the no-effect control and ±100 the full control effect; nearly all actives have a fitted effect of over 55% in size
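Cells (2,000 per well) received 5-fluorouridine plus test compound or DMSO and were incubated 16 hr at 37 °C, 5% CO2. Luciferase activity was read by luminescence 30 min after ONE-Glo addition; signal suppression marked inhibition of damage-induced ELG1 function.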
SMN2 splice up = qHTS Assay for Enhancers of SMN2 Splice Variant Expression; HEK293 SMN2-luciferase splicing reporter, luminescence, 30-36 h; Potency, µM (top dose mostly 46.1 µM), for inactives: top-dose activity change, positive = activation, usual class: activators; 210,000 compounds, 2.8% hits; further: % of control where 0% means no effect; nearly all actives have a fitted effect of over 55% in size
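HEK293 cells carry an SMN2 minigene-luciferase reporter in which exon 7 inclusion puts luciferase in frame. Cells were seeded at 2000 cells/well, attached for 10-12 hours, then exposed to compounds for 30-36 hours at 37C before ONE-Glo luminescence.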
FLuc modulator = qHTS profiling assay for firefly luciferase inhibitor/activator using purifed enzyme and Km concentrations of substrates (counterscreen for miR-21 project); Luciferin 4-monooxygenase (Photinus pyralis), P08659; purified FLuc, Km substrates, luminescence inhibition; Potency, µM (series often up to 57.5 µM), for inactives: at the top dose activity change, negative = inhibition, actives largely listed as inhibitors; 360,000 compounds, 6.9% hits;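 further: plate controls were vehicle for no effect and reference inhibitor for full effect; nearly all actives have a fitted effect of over 55% in size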
Target sequence (P08659 whole entry, looked up): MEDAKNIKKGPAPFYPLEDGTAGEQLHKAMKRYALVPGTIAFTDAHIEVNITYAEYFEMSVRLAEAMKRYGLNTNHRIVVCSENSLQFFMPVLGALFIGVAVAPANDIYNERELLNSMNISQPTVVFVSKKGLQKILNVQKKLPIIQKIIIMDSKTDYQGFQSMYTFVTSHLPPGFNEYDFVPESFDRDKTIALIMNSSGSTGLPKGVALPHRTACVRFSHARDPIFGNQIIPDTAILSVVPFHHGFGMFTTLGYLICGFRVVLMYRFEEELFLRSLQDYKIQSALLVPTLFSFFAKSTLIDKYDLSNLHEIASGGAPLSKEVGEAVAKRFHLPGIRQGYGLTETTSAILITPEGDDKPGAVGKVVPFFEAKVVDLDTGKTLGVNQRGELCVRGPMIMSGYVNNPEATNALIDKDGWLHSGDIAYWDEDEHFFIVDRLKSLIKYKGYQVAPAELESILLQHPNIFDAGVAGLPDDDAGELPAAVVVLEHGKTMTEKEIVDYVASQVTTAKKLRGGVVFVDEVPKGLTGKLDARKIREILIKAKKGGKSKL
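Purified P. pyralis luciferase (10nM final) with 10uM D-luciferin and 10uM ATP (Km levels) in 50mM Tris acetate pH 7.5, 10mM Mg acetate, 0.01% Tween-20, 0.05% BSA; qHTS 6-point titration, ~60 µM downward; luminescence read.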
ELG1 genotox = qHTS screen for small molecules that induce genotoxicity in human embryonic kidney (HEK293T) cells expressing luciferase-tagged ELG1; AID 504466, 2011; Potency, µM (doses to about 46 µM), inactives show at the highest dose activity change, positive = activation, actives largely listed as activators; 330,000 compounds, 1.3% hits; HEK293T ELG1-luciferase reporter, luminescence, 16 h; further: % of control where 0% means no effect; nearly all actives have a fitted effect of over 60% in size
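Reporter readout depends on ELG1 protein level, which increases with genetic stress. After 16 hr compound exposure at 37 °C, luciferase activity was quantified using ONE-Glo.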
Rab9 promoter act = qHTS Assay for Rab9 Promoter Activators | Potency, µM (highest dose often 9.22 µM), for inactives: at the top dose activation, negative = inhibition, usual class: activators | 320,000 compounds, 2.8% hits | Huh7 Rab9 promoter-luciferase reporter, luminescence, 24 h; further: % of control where 0% means no effect; nearly all actives have a fitted effect of over 60% in size
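Cells were plated at 1500 per well in reduced-serum medium with 10% FBS and left 2 h. Compound in DMSO was then added for 24 h at 37 °C. Reporter signal was read by luminescence after 10 min with luciferase detection reagent.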
NPC1 promoter act = qHTS Assay for NPC1 Promoter Activators. AID 485313, 2010. Potency, µM (doses to about 9.22 µM), for the others: top-dose activation, usual class: activators. Huh7 NPC1 promoter luciferase reporter, 24 h. 320,000 compounds, 2.4% hits; further: % of control where 0% means no effect; nearly all actives have a fitted effect of over 60% in size
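Luminescence read-out of NPC1 promoter-driven luciferase in stably transfected Huh7 cells; compounds delivered in DMSO and left 24 h at 37C, 5% CO2, qHTS titration format.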
Starred values were filed as active, the others as inactive; ? = inconclusive; nt = not tested or not shown; [ ] = another dose, or the depositor's remark. The list is not random: actives were taken first. Their share in the collection is about 9.2%. The call rests on the fitted dose curve; in most records, active means well fitted curve in the direction sought with a large enough effect; inconclusive means small, poorly fitted or top-dose-only effect, or another doubt; inactive means no such curve, though single readings can be large; an effect the other way counts as inactive or inconclusive. Potency means the concentration at half of the fitted maximal effect.

SMILES | ELG1 repair inh | SMN2 splice up | FLuc modulator | ELG1 genotox | Rab9 promoter act | NPC1 promoter act
COc1cccc(F)c1C(C[N+](=O)[O-])c1c(N)n(C)c(=O)n(C)c1=O (centres undefined) | 18.3µM* | nt | 3.9% | -12.7% | -53.6% | -26.3%
Cc1cc(=O)n2[nH]c(-c3ccc(Cl)cc3)cc2n1 | ? | 14.1µM* | 12µM* | 13.3% | 3.55µM* | ?
COc1cc(/C=C/C(=O)Nc2cccc(S(=O)(=O)NC3=NCCCCC3)c2)ccc1OCC#N | ? | nt | -4.6% | -21.3% | 1.1% | 1.0%
O=C(CSc1ccc(Cl)cc1)c1ccco1 | ? | 12.6% | ? | 20.4% | 8.2% | -0.5%
COc1ccc(OC)c(-c2csc(NC(=O)Cc3ccc(F)cc3)n2)c1 | -20.2% | nt | 16.9µM* | -12.8% | -2.0% | -6.3%
COc1cc(C(=O)OCCCOC(=O)c2cc(OC)c(OC)c(OC)c2)cc(OC)c1OC | -7.2% | nt | 5.3% | -2.1% | 3.6% | -4.9%
CN1CCC(Oc2ccc(Sc3ccccc3)cc2)CC1 | ? | 5.9% | 12µM* | ? | 21.2% | 18.3%
CCOc1ccccc1-n1nnnc1SCC(=O)NC(=O)Nc1ccc2c(c1)OCCO2 | ? | -14.9% | -15.9% | -1.1% | 1.2% | 0.7%
COc1cccc(CNC(=O)c2ccc(C)c(NC3=NC4CS(=O)(=O)CC4S3)c2)c1 (centres undefined) | 4.4% | nt | -1.9% | 6.1% | 1.6% | -1.2%
CC(=O)Nc1sc(N/N=C/c2ccccc2F)nc1-c1ccc(C)cc1 | 0.0% | nt | 7.57µM* | -2.4% | 9.6% | 1.4%
CC1N(C)c2cc(NC(=O)c3ccco3)ccc2C1(C)C (centres undefined) | ? | 15.8µM* | 9.53µM* | ? | 1µM* | 3.16µM*
Cc1cccc(Nc2nnc(SCC(=O)c3c(N)n(C4CC4)c(=O)[nH]c3=O)s2)c1 | -15.5% | nt | ? | 0.7% | -4.6% | 1.3%
Cc1ccccc1C1=N/C(=C/c2cccs2)C(=O)O1 | 21.8% | -20.5% | 3.38µM* | 0.2% | 3.3% | -0.5%
COc1ccc(Cl)cc1NC(=O)COC(=O)CCNS(=O)(=O)c1cccs1 | 24.7% | nt | 4.2% | -0.6% | 0.0% | -1.1%
CCC(C)S(=O)(=O)c1oc(-c2cccs2)nc1S(=O)(=O)c1ccccc1 (centres undefined) | nt | -66.1% | nt | nt | nt | nt
COc1cccc2cc(C(=O)NCc3ccco3)c(=O)oc12 | ? | -21.9% | ? | 13.8% | 12.7% | -0.9%
Cc1ccc(C(=O)CSc2nnc3c4ccccc4nc(C(C)(C)C)n23)cc1 | 16.4µM* | -16.0% | 2.3% | -3.2% | -17.2% | -25.4%
COC(=O)c1ccccc1NC(=O)Cc1noc2ccc(C)cc12 | nt | nt | -11.4% | nt | nt | nt
Cc1ccc(NC(=S)N2CCC(c3ccc(C)cc3)C2)cc1 (centres undefined) | ? | nt | 15.1µM* | ? | ? | 26.5%
O=C(COC(=O)c1cccc(N2C(=O)C3CC=CCC3C2=O)c1)c1ccccc1 (centres undefined) | -3.3% | nt | 2.39µM* | 3.8% | 2.3% | 19.4%
CC(C)OC(=O)c1c2c(n3ccccc13)C(=O)c1ccccc1C2=O | 18.4µM* | 0.6% | -6.7% | -4.3% | 19.0% | -2.6%
COCCN(C(=O)CNC(=O)c1ccco1)C(C(=O)NC1CCCC1)c1ccc(F)cc1 (centres undefined) | 1.3% | nt | 0.8% | 0.6% | -0.8% | -6.5%
CC(C)c1ccc(/C=C(\NC(=O)c2ccccc2)C(=O)NCCN2CCOCC2)cc1 | 4.9% | nt | 1.4% | -8.1% | -0.1% | 0.9%
COc1ccc(/C=N/NC(=O)c2nc(-c3ccccc3)cc(-c3ccccc3)n2)cc1O | 6.51µM* | -41.8% | 1.51µM* | -9.5% | -1.6% | -1.7%

Screens (PubChem)
